Test results taken from ChEMBL document CHEMBL1157539, “Thousands of chemical starting points for antimalarial lead identification” (Nature, 2010).

What was measured:
Assay type in all cases: functional
Plasmodium falciparum [1] = assay: GSK_TCMDC: Inhibition of Plasmodium falciparum 3D7 in whole red blood cells, using parasite LDH activity as an index of growth. Test compounds present at 2uM
Plasmodium falciparum [2] = assay: GSK_TCMDC: Inhibition of Plasmodium falciparum Dd2 in whole red blood cells, using parasite LDH activity as an index of growth. Test compounds present at 2uM
HepG2 = assay: GSK_TCMDC: Percent inhibition of human HepG2 cell line. Test compounds present at 10uM.

O=C(O)C(F)(F)F.O=[N+]([O-])c1ccc(Oc2ccccc2CNCC2CCN(CC3CCCCC3)CC2)cc1
Inhibition (Plasmodium falciparum [1]): 89%
Inhibition (Plasmodium falciparum [2]): 28%
Inhibition (HepG2): 40%

CCCCCCCCCN1CC[C@@H](CCCc2ccnc3ccc(O)cc23)[C@@H](CC)C1.O=C(O)C(=O)O
Inhibition (Plasmodium falciparum [1]): 83%
Inhibition (Plasmodium falciparum [2]): 59%
Inhibition (HepG2): 58%

CC(C)(C)OC(=O)NCc1ccc(Nc2nnc(-c3ccc(OCC(=O)NCc4ccc(C(C)(C)C)cc4)c([N+](=O)[O-])c3)o2)cc1
Inhibition (Plasmodium falciparum [1]): 96%
Inhibition (Plasmodium falciparum [2]): 82%
Inhibition (HepG2): 10%

Cl.Nc1nc(Nc2ccc(Cl)cc2)nc2ccccc12
Inhibition (Plasmodium falciparum [1]): 100%
Inhibition (Plasmodium falciparum [2]): 21%
Inhibition (HepG2): 6%
